Out of some 310,000 compounds screened, about 14,000 (4.5%) showed an effect of 50% or more. Effects have a minus sign here. The list comes from a sample in which strong results are over-represented; it also holds similar structures and randomly drawn compounds.
biological target: human ether-à-go-go-related gene (hERG) potassium channel (human, UniProt Q12809); experiment: primary screen, population patch clamp on CHO cells stably expressing hERG; higher = less effect of the substance
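Further: peak tail current of the secondary pulse compared with the same well before compound.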

Sequence of human ether-à-go-go-related gene (hERG) potassium channel (Q12809 whole entry, looked up): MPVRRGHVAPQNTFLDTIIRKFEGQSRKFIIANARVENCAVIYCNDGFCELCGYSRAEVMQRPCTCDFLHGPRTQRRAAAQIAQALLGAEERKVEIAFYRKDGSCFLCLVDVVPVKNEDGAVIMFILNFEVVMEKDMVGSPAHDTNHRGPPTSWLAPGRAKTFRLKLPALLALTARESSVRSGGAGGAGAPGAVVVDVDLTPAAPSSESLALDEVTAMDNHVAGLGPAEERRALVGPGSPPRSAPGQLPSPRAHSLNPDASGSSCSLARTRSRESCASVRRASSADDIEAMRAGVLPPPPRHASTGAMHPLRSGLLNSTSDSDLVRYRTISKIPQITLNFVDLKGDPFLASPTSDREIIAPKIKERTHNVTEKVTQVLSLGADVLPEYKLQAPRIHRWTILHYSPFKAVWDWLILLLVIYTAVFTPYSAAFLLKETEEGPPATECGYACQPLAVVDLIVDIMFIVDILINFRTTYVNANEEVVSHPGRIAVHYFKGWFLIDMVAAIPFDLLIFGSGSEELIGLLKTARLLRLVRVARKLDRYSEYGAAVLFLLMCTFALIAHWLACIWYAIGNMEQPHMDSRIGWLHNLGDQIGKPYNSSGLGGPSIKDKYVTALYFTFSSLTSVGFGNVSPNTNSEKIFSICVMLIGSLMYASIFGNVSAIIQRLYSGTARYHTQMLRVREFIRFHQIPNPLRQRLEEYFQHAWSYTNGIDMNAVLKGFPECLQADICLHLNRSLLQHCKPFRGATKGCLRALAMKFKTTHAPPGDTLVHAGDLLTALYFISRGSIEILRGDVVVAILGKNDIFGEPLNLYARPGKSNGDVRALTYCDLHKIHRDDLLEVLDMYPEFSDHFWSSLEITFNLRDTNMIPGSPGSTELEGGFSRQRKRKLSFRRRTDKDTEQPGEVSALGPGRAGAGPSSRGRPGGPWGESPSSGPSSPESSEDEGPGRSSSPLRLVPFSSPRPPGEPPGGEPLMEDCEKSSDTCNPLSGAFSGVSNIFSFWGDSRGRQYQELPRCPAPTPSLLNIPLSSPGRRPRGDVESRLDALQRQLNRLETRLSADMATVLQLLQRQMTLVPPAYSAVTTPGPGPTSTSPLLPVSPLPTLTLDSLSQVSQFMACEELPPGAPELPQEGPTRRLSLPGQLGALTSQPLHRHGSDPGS

SMILES | hERG current change (%, negative = inhibition) at 10uM [%]
O=C(NCc1ccc2c(c1)OCO2)c1ccc2c(=O)n(C3CCCC3)c(=O)[nH]c2c1 | 4.61
Cc1ccc(NC(=O)CSCC(=O)Nc2cc(Cl)ccc2N2CCN(C)CC2)cc1 | -53.1
O=C(Cc1ccccc1)N/N=C/c1ccccc1Cl | 2.14
CCOc1ccc(N2CC(C(=O)Oc3ccccc3)CC2=O)cc1 (stereo not shown) | -10.9
CC(C(=O)NC1CCCc2ccccc21)N1CCN(Cc2ccc3c(c2)OCO3)CC1 (stereo not shown) | -51.9
O=C(CSc1nc2ccc(Cl)cc2[nH]1)N1CCN(C(=O)c2ccco2)CC1 | -56.1
CCCn1c(Cc2ccccc2)nnc1SCC(=O)N1CCOCC1 | 16.7
CCOC(=O)CN(C(=O)COc1nc(-c2ccccc2)cc(C)c1C#N)c1ccc(F)cc1 | 1.18
CCC1(CC)C(=O)C2=C3C1[C@H](C(=O)OC)C=C(C(=O)OC)C[C@H]3[C@H]1C(=O)N(CC(=O)OC)C(=O)[C@H]1[C@H]2C (stereo partly shown) | 5.84
Cc1ccc(S(=O)(=O)/C(C#N)=C/c2c(N3CCCCC3)nc3ccccn3c2=O)cc1 | -29.9
O=C(CNCc1cccnc1)Nc1cc(C(F)(F)F)ccc1N1CCOCC1.O=C(O)C(=O)O | -67
CC(=O)c1cccc(NS(=O)(=O)c2cc(OCC(N)=O)c(C)cc2Cl)c1 | 6.92
NC(=O)C(=O)N/N=C/c1c[nH]c2ccc(Br)cc12 | 12.7
COc1cc(C(=O)CSc2nncn2C)cc(OC)c1OC | 6.63
CCOc1ccccc1NC(=O)NCc1ccc2c(c1)OCO2 | 22.4
Cc1cccc(CN2CCN(Cc3ccc(-n4cccn4)cc3)CC2CCO)n1 (stereo not shown) | -30.2
COc1ccc(-n2cnc3cc(NCc4ccco4)ccc32)cc1 | -67.3
CCn1c(SCC(=O)Nc2ccc3c(c2)OCCO3)nnc1-c1ccccn1 | -16.1
CN(C(=O)CN1CCN(c2ccc([N+](=O)[O-])cn2)CC1)c1ccccc1 | -49.1
COc1ccc(/C=N/n2c(=O)[nH]c3c([nH]c4ccc(Cl)cc43)c2=O)cc1CN1CCCCC1 | -13
COC(=O)N/N=C(\C)c1ccc(Br)cc1 | 11.6

SMILES | hERG current change (%, negative = inhibition) at 10uM [%]
CCn1nnc(NC(=O)c2cc3ccccc3o2)n1 | 4.36
O=C(Nc1cccnc1Oc1ccc(Cl)cc1)c1cccc2ccccc12 | 3.61
O=C(CN1C2CCC1CC(O)(c1cccnc1)C2)Nc1ccc2c(c1)OCO2 (stereo not shown) | -53.1
Cc1ccc2nc(SCC(=O)N3CCCC3)nc(=O)n2c1 | -0.651
Oc1cccc(C=NCc2ccccc2)c1 | 8.22
COc1ccc(CCN(C)C(=S)NC(=O)c2ccc(F)cc2Cl)cc1OC | -20.4
Cc1ccccc1N1C(=O)C2ON(c3ccccc3)C(c3ccco3)C2C1=O (stereo not shown) | 16.8
O=C(Nc1ccccc1)N1CCCN(c2ccc(C(F)(F)F)cc2[N+](=O)[O-])CC1 | -39.9
CN(CCO)c1ncnc2c1sc1nc(N3CCOCC3)c3c(c12)CCC3 | -55.2
Cc1ccc(S(=O)(=O)N2CCC(C(=O)OCc3c(C)noc3C)CC2)cc1C | -15.8
Cn1cnnc1SCCCN1C(=O)c2cccc3cccc(c23)C1=O | -30.6
COc1cc(CN2CCN(CC#Cc3ccccc3)CC2CCO)cc(OC)c1 (stereo not shown) | -1.09
O=C(CSc1nc2cc(C(=O)O)ccc2c(=O)n1-c1ccc(F)cc1)Nc1ccc(F)c(F)c1F | 1.54
Cc1ccc2c(c1)C1CN(C)CCC1N2C(=S)Nc1ccc(OC(F)F)cc1 (stereo not shown) | -55.1
CC(C)c1ccc(OCC(O)CN2CCCC2)cc1.Cl (stereo not shown) | -11.1
C=CCNCCCOc1ccc(Cl)cc1Br.O=C(O)C(=O)O | -42.6
Cc1ccc([N+](=O)[O-])c(OCCN2CCC(Cc3ccccc3)CC2)c1.O=C(O)C(=O)O | -73
CCc1ccc(CNC(=O)c2ccc(NC(=O)C3=CSCCO3)cc2)cc1 | -23
C/C(=N\Nc1ncc(Cl)cc1Cl)c1ccc(OC(F)F)cc1 | -50.2
O=C(Nc1c2c(nn1-c1ccc(F)cc1)CS(=O)C2)C12CC3CC(CC(C3)C1)C2 (stereo not shown) | 16.7
CCOc1ccc(OCCC(=O)NNC(=O)c2nn(C)c(=O)c3ccccc23)cc1 | -13.1

SMILES | hERG current change (%, negative = inhibition) at 10uM [%]
O=C(COc1ccccc1)c1cn(Cc2ccccc2)c2ccccc12 | 7.62
C#CCOCCOCCOCCNc1nc(N2CCN(C(=O)[C@H]([C@@H](C)CC)n3cc([C@@H](N)CC(C)C)nn3)CC2)nc(N2CCN(C(=O)[C@H](CCCCN)n3cc([C@@H](N)CC(C)C)nn3)CC2)n1.Cl | -10.1
OCCCNc1cc(-c2ccnc(Nc3cccc(Cl)c3)n2)ccn1 | -30.3
O=C(NCCc1cccc(Cl)c1)c1cccc([N+](=O)[O-])c1 | -15.7
O=S(=O)(c1ccccc1)N1CCC(Oc2ccc(-n3cnnn3)cc2)CC1 | -74.8
O=C(c1ccc2c(c1)OCO2)C1CCCN(C(=O)C2CCOCC2)C1 (stereo not shown) | 7.74
CCN(CC)CCCNC(=O)Cn1ncc2c(=O)oc3ccc(C)cc3c21 | -7.17
O=C1CN(C(=O)COC(=O)C2CC(=O)N(Cc3ccco3)C2)c2ccccc2N1 (stereo not shown) | -7.99
COc1ccc(C(=O)Nc2ccc3c(c2)nc(CN2CCCC2)n3C)cc1 | -44.4
COc1ccc2nc(NCc3ccccc3)[nH]c2c1 | -25.4
Nc1cc(=O)[nH]c(=O)n1-c1ccc(Cl)cc1 | 15.2
O=c1c2cc([N+](=O)[O-])ccc2nc2n1CCCC2 | 4.82
Cc1c(C(=O)NNC(=O)c2csc(N3CCOCC3)n2)oc2ccccc12 | -38.7
CC(C)(C)c1ccc(/C=N/NC(=O)C[n+]2ccccc2)cc1.[Cl-] | 26
Cc1cc(NC(=O)CCC(=O)N(c2ccccc2)C(C(=O)NC2CCCC2)c2ccncc2)no1 (stereo not shown) | 2.53
COc1ccccc1NS(=O)(=O)/C=C/c1ccccc1 | -16.8
COCCN(Cc1nc(-c2ccc(-c3ccccc3)cc2)oc1C)C(C)C | -71.4
CC(C)[C@H]1C(=O)Nc2ccccc2N1C(=O)N[C@@H](Cc1ccccc1)C(=O)N[C@@H](Cc1ccccc1)C(=O)O | 5.66
COc1ccc(-c2csc(N(Cc3ccco3)C(=O)c3cccs3)n2)cc1 | -3.17
O=C(Nc1cccc2ccccc12)C12CC3CC(C1)CC(n1cnc([N+](=O)[O-])n1)(C3)C2 | -44.5
O=c1cc(N2CCN(c3ccccc3)CC2)[nH]c(=O)n1Cc1ccc(F)cc1 | -25.9

SMILES | hERG current change (%, negative = inhibition) at 10uM [%]
CNc1nc(C)c(C(=O)OCc2ccccc2)s1 | 15.9
CCN(CC)c1nc(N2CCOCC2)nc2ccccc12.Cl | -48.3
O=C(NCCNC1CCC(c2ccccc2)CC1)c1ccc(F)cc1 (stereo not shown) | -58.3
COc1ccc(S(=O)(=O)NC(CC(=O)N2CCC3(CC2)OCCO3)C(C)C)cc1 (stereo not shown) | 10.9
Cc1cc(C)c2nc(N3CCCC(C(=O)N4CCC(C(N)=O)CC4)C3)sc2c1 (stereo not shown) | -19.3
CC(C)(C)C(=O)Oc1ccc2cc(-c3ccc4ccccc4n3)c(=O)oc2c1 | -10.5
O=C(c1ccc(Cl)c(S(=O)(=O)NCc2ccccc2)c1)N1CCN(c2ccccn2)CC1 | -50.3
COc1ccc(S(=O)(=O)N2CCC(NC(=O)c3ccccc3)CC2)cc1 | 17.8
O=C(c1ccc(CS(=O)Cc2ccc(Cl)cc2)o1)N1CCN(c2ccccc2)CC1 (stereo not shown) | -51.8
CN(c1ccc(OCC(=O)NC2CCCC2)cc1)S(=O)(=O)c1cccs1 | -80.6
CCOC(=O)C1CCN(C(=O)COc2ccc(Br)cc2Br)CC1 | -51.8
CC(=O)N1CCOc2ccc(S(=O)(=O)NCCc3ccc(S(N)(=O)=O)cc3)cc21 | 12.2
CN(C)CCCN(C(=O)/C=C/c1cccs1)c1nc2ccc(F)cc2s1.Cl | -41
O=C(NCCc1ccccc1)c1ccc(Cl)cc1[N+](=O)[O-] | -0.169
Cc1cc(C)cc(C(=O)Nc2ccncc2)c1 | 7.83
Cc1cccc(OCC(=O)N2CCC(N3CCCCCC3)CC2)c1 | -11.2
Cc1ccc(F)cc1CNC(=O)c1cc(COc2ccc3ncccc3c2)on1 | 5.04
CCN(CC(=O)NCc1cccs1)C(=O)CCOc1ccccc1C | -19.8
O=C(O)c1ccc(COc2ccccc2/C=C2\NC(=O)N(Cc3ccccc3)C2=O)cc1 | 24.5

— publication PMC4336329 (PLoS ONE, 2015)
